The values that follow come from PubChem BioAssay AID1458 (National Center for Advancing Translational Sciences (NCATS), 2008).

The campaign covered roughly 210,000 compounds. About 5,900 (2.8%) were called active. Roughly 5% stayed inconclusive and do not appear here. Shown is part of a subset that was picked to be rich in actives. Entries that show only a call come without a potency. Values without a mark were called inactive. Calls follow the shape of the dose curve; as a rule, active = well fitted activation curve with a large enough effect; inconclusive = small, poorly fitted or top-dose-only effect; inactive = no such curve, though single readings can be large or run the other way.
Potency is read from the fitted curve at half-maximal effect.

A short description of the assay: qHTS Assay for Enhancers of SMN2 Splice Variant Expression. Also: nearly all actives have a fitted effect of over 55% in size. Conditions: HEK293 SMN2-luciferase splicing reporter, luminescence, 30-36 h; series mostly up to 46.1 µM. The method, boiled down:
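HEK293 cells carry an SMN2 minigene-luciferase reporter in which exon 7 inclusion puts luciferase in frame. Cells were seeded at 2000 cells/well, attached for 10-12 hours, then exposed to compounds for 30-36 hours at 37C before ONE-Glo luminescence.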
Background: Quantitative high-throughput screening tests each substance at several concentrations.
On to `Cc1ccc(-c2cc(C(=O)NCc3cn(C)nc3C)c3cc(Br)ccc3n2)cc1`, for which the Potency result is “inactive”. Still for that read-out and setting: in the case of `CCc1ccc2oc(-c3ccc(N)cc3)nc2c1` it was 1 µM (active); in that of `Cc1cc(Cl)ccc1OCc1nc(-c2ccncc2)no1`, 12.6 µM (active); in that of `Cc1cccc(/C(N)=N/OC(=O)c2ccccc2Cl)c1`, 11.2 µM (active). The same measure, in the same setting: with `Cc1nn(-c2ccccc2)c2c1C(c1cccc([N+](=O)[O-])c1)N(c1ccccc1)C(=O)N2` (stereo not given) the entry was “inactive”; with `COc1ccc(N2CCN(c3cc(C)nc4nncn34)CC2)cc1`, “inactive”; with `Cc1ccc(NS(=O)(=O)c2ccc3c(c2)CC(=O)N3)cc1Cl`, “inactive”. Same read-out and setting: in the case of `Brc1ccc(-c2nnc(-c3ccccc3)o2)o1` it was 14.1 µM (active). For the compound `COCCNC(=O)CSc1nc(-c2ccccc2)[nH]c1-c1ccc(C)cc1`, the Potency entry was “inactive”. Still for that read-out and setting: in the case of `O=C(Nc1ccc(S(=O)(=O)N2CCCCC2)cc1)c1cnccn1` it was “inactive”; in that of `COCCNc1nc(N)c([N+](=O)[O-])c(NCCO)n1`, “inactive”. Still for that read-out and setting: with `Cc1cc(NC(=O)Nc2ccccc2)n(-c2ccccc2)n1` the entry was “inactive”; with `CCc1ccccc1NC(=O)c1cc(-c2ccc3c(c2)OCO3)on1`, “inactive”. For `CCCCCc1ccc(-c2ccc(C(=O)O)cc2)nc1`, the Potency is 3.98 µM (active). For the compound `CC(CCCc1ccccc1)NC(=O)c1nn(-c2ccc(Cl)cc2)nc1CO` (stereo not given), the Potency entry is “inactive”. As to `COc1ccccc1-c1nnc(NC(=O)c2cccc(N3C(=O)CCC3=O)c2)o1`, the Potency entry is “inactive”.

`Cc1cc(C)c(-c2n[nH]c3c2C(c2ccccc2F)N(CCO)C3=O)c(O)c1` (stereo not given): the Potency result was “inactive”.

Regarding `CC1=C(C(=O)OCc2ccc(C)cc2)C(c2c(Cl)cccc2Cl)CC(=O)N1` (stereo not given), the Potency result was “inactive”.

On to `COc1ccc2oc(-c3cccc(NC(=O)CSc4ccc(Cl)cc4)c3)nc2c1`, for which the Potency was 8.91 µM (active). Same read-out and setting: with `COc1ccccc1CNC(=O)c1ccc(SC)cc1OC` the entry was “inactive”. Consider `CC(C)CNC(=O)C(=O)Nc1ccc(N(C)C)cc1`, for which the Potency was 11.2 µM (active). The same measure, in the same setting: with `CSc1ncc(Cl)c(C(=O)Nc2ccc(S(=O)(=O)N3CCCC(C)C3)cc2)n1` (stereo not given) the entry was “inactive”; with `O=c1n(Cc2cccc(C(F)(F)F)c2)c2ccccc2c2nc(-c3ccccc3)nn12`, “inactive”; with `COc1cccc(C(=O)Nc2ccc3oc(-c4ccc5ccccc5c4)nc3c2)c1`, “inactive”. Still for that read-out and setting: in the case of `CC(c1ccco1)N(C(=O)Nc1ccccc1)C1CCCCC1` (stereo not given) it was “inactive”; in that of `CCOc1ccc2cc(C#N)c(SCC(=O)OC)nc2c1`, 11.2 µM (active). Take `C/C=C/c1ccc(OCCOc2ccc(C=O)cc2OC)c(OC)c1`: the Potency result was “inactive”. With `COC(=O)c1ccc(NC(=O)c2cccc3c2C(=O)N(C2CCCCC2)C3)cc1`, the Potency entry is “inactive”. Consider `CCOc1ccc(-c2n[nH]c3c2C(c2ccccc2OC)N(c2ccc(Br)cc2)C3=O)cc1` (stereo not given), for which the Potency result was “inactive”. Same read-out and setting: in the case of `CCOC(=O)c1sc(NC(=O)COc2ncnc3ccccc23)c(C(=O)OCC)c1C` it was “inactive”. The same measure, in the same setting: with `O=[N+]([O-])c1cc(Br)c(O)c(/C=N/Nc2nc3ccccc3s2)c1` the entry was “inactive”; with `Cc1ccnc(N2CCCC(C(=O)Nc3cc(F)ccc3C)C2)n1` (stereo not given), “inactive”. On to `CCOc1ccc(S(=O)(=O)Nc2ccc3oc4c(c3c2)CC(C)CC4)cc1` (stereo not given), for which the Potency entry was “inactive”. Turning to `COc1ccccc1/C=C/c1nc(C#N)c(NC(C)c2ccccc2)o1` (stereo not given), the Potency entry is “inactive”. As to `CC(C)NC(=O)c1nn(-c2ccccc2F)nc1CO`, the Potency result was “inactive”. Turning to `CC(C)Oc1ccc(CNC(=O)C2CCN(c3nc4ccccc4n(C)c3=O)CC2)cc1`, the Potency result was “inactive”. `NCCC(=O)c1ccccc1N`: the Potency result is “inactive”.

As to `Cc1c(CNC2CCCCC2)c(C(=O)O)c(C)n1Cc1cccc(Cl)c1`, the Potency result was “inactive”. `Cc1c(NC(=O)c2cc(-c3ccc(Br)cc3)on2)c(=O)n(-c2ccccc2)n1C`: the Potency result was “inactive”. On the same count and under the same terms, in the case of `Cc1cccc(CC(=O)N2CC(=O)Nc3ccc(F)cc3C2c2ccccc2)c1` (stereo not given) it was “inactive”; in that of `CCOC(=O)c1c(C)oc2ccc(N(C(=O)c3ccncc3)S(=O)(=O)c3ccc(CC)cc3)cc12`, “inactive”. The same measure, in the same setting: in the case of `O=C(CSc1ccccc1)Nc1ccc(NC(=O)c2ccco2)cc1` it was “inactive”.

In the case of `Cc1ccc(-c2csc(NNC(=O)c3ccccc3)n2)cc1`, the Potency result is “inactive”.

As to `Cc1cc(C(=O)OCC(=O)Nc2nnc(C(C)C)s2)c2ccccc2n1`, the activity change, positive = activation is 10.4% [at 1.84 µM]. For `COC(=O)c1ccc(CN2CCC(CO)(Cc3ccc(OC)cc3)CC2)cc1`, the Potency entry was “inactive”. The same measure, in the same setting: with `CO[C@@]12[C@@H](COC(N)=O)C3=C(C(=O)C(C)=C(N)C3=O)N1C[C@@H]1N[C@@H]12` the entry was “inactive”. As to `O=C(CSc1nnc(Nc2ccccc2)s1)Nc1cccnc1Cl`, the Potency result was “inactive”. Still for that read-out and setting: with `Cc1cc(Nc2ccccc2)n(CCC#N)n1` the entry was “inactive”; with `CCc1ccc2oc(-c3ccc(NC(=O)c4cc5ccccc5o4)cc3)nc2c1`, “inactive”.

For the compound `Oc1cccc2ccc(/C=C/c3ccc(Br)s3)nc12`, the Potency is 8.91 µM (active). Still for that read-out and setting: in the case of `CCN(CC)C(=O)c1ccc(O)c(OC)c1` it was “inactive”; in that of `Brc1cccc(-c2nnn3c2nc(NC2CCCCC2)c2ccccc23)c1`, “inactive”. The same measure, in the same setting: in the case of `Cc1ccc2nc(-c3ccccc3)cc(C(=O)O)c2c1` it was “inactive”; in that of `CCCC(=O)Nc1nc2ccc(NC(=O)c3c(F)c(F)c(OC)c(F)c3F)cc2s1`, “inactive”. The same measure, in the same setting: with `CCOc1ncccc1C(=O)OCc1cn2cc(Cl)ccc2n1` the entry was “inactive”. As to `COc1ccc(NS(=O)(=O)c2ccc(NC(=S)NC(=O)CC(C)C)cc2)cc1`, the Potency result was “inactive”. Consider `COc1cc(C)c(Cl)cc1S(=O)(=O)n1ccnc1`, for which the Potency result was “inactive”.

With `CCOC(=O)CSc1nc2ccc(C)cc2[nH]1`, the Potency entry was “inactive”. The same measure, in the same setting: with `CSc1ccccc1-c1nnc(-c2ccc(Cl)cc2)o1` the figure was 14.1 µM (active). Same read-out and setting: in the case of `Cc1cccc(N2CCN(C3=C(c4ccccc4)C(=O)c4ccccc43)CC2)c1C` it was “inactive”; in that of `Cc1ccnc(NC(=O)CCCOc2ccccc2)c1`, “inactive”.

`COc1cccc(C(=O)Nc2cc3c(cc2Br)OCCCO3)c1`: the Potency is 10 µM (active). As for `Cc1cccc(NC(=O)c2cc3c(C)nn(-c4ccccc4)c3s2)c1`, the Potency result was “inactive”. On the same count and under the same terms, in the case of `CCN(CC)S(=O)(=O)c1ccc2c(c1)N(CC(=O)NCC(C)c1ccccc1)C(=O)CO2` (stereo not given) it was “inactive”. `COc1ccc(C(=O)CSc2nnc(-c3ccco3)o2)cc1`: the Potency result is “inactive”.
